Experimental data from PubChem BioAssay.
Records with an inconclusive call do not appear. Activity calls are given as the source filed them.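 The calls were made as follows, unless noted: active = viability at or below 30% in both replicate assays; inconclusive = viability at or below 30% in just one of the two assays; inactive = the rest.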

Tests used:
[1] = reducers of endogenous Her2 protein level, primary screen, SKBR3 breast tumor cells, AlphaScreen, ATP viability (AID 461;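 active = Her2 level under about 52% in both replicate screens, with viability over 70% of control, limit read from the data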;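 as to Her2 level: lower value means less Her2 protein in the cells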;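 as to viability: percent of carrier control wells set as 100% viability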); settings: 18-24 h, measured here: SKBR3 viability, ATP luminescence, at 10 µM
[2] = target: Receptor tyrosine-protein kinase erbB-2 (Homo sapiens) (UniProt P04626); test: as above; settings: 18-24 h, at 10 µM, stronger effect = lower value
[3] = SK-BR-3 cell growth inhibitors, pilot screen, 24 h, human (AID 572;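 active = viability at or below 10% of carrier control in both of two separate runs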;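 also: compound exposure lasted between 18 and 24 h rather than exactly 24 h; 100% = carrier-treated control wells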); settings: SK-BR-3 viability, CellTiter-Glo luminescence, at 10 µM, stronger effect = lower value
[4] = HUVEC growth inhibition – cell-based, human, primary screen (AID 575); settings: HUVEC proliferation, CellTiter-Glo luminescence, 72 h; at 10 µM; stronger effect = lower value;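 also: 100% = median of untreated cell wells with 0.1% DMSO on each plate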
[5] = growth inhibitors of H69AR lung tumor, primary screen, human, duplicate replicates (AID 580;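 active = viability at or under a set limit in both replicates, limit being median viability minus 3 SD, cut at about 48% in these data, passing the limit was not always enough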;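 also: 100% = mean luminescence of untreated wells and 0% = no signal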); settings: H69AR lung tumor cells viability, ATP luminescence, 72 h; at 10 µM; stronger effect = lower value
[6] = reversal of MRP1-mediated doxorubicin resistance, pilot screen, H69AR cells, doxorubicin co-treatment (AID 601;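 active = viability loss from added drug above about 55%, and viability with drug at most 40%, in both replicates, limit read from the data, passing the limit was not always enough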); settings: CellTiter-Glo, 72 h, at 10 µM; for differential viability (reversal): stronger effect = higher value
[7] = 384-well plate pilot, post-Golgi transport modulator project, inhibition of yeast transport mutant growth (AID 636; in the data active = inhibition above about 31%); settings: absorbance 615 nm, about 18 h, stronger effect = higher value
[8] = growth suppression of yeast trafficking mutant, preliminary HTS, modulators of trafficking downstream of Golgi apparatus project, 1536-format plate, OD 615 nm (AID 637; in the data active = inhibition above about 30%); settings: yeast transport mutant growth, absorbance 615 nm, 18 h; stronger effect = higher value
[9] = OD615 S. cerevisiae growth inhibition, permissive medium, pilot counter-assay, permissive growth control for S. cerevisiae lifespan shortening project (AID 705;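 active = growth inhibition above 25% in both replicates, a cutoff set 3 SD above the mean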); settings: OD615, 24 h, at 10 µM, stronger effect = higher value
[10] = Restrictive medium S. cerevisiae growth inhibition, OD615, pilot screen of yeast lifespan reduction project, restrictive growth control (AID 706;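 active = growth inhibition above a set limit, 3 SD over mean compound inhibition, in both replicates, cut at about 43% in these data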;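 also: modified DeaD lifespan yeast strain shifted to restrictive glucose medium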); settings: OD615, 48 h, at 10 µM, stronger effect = higher value
[11] = viability gain of MRP-1-high H69AR cells under doxorubicin, pilot screen, MRP-1 activator project, CellTiter-Glo, duplicate (AID 807;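 active = viability increase at or above a cutoff of the median across tested compounds plus 3 SD, cut at about 8.5% in these data, passing the limit was not always enough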;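 also: compound pretreatment 18-22 h then 72 h combined with doxorubicin; 0% = doxorubicin alone and 100% = vehicle without doxorubicin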); settings: H69AR viability with doxorubicin, CellTiter-Glo luminescence; at 10 µM; stronger effect = higher value
[12] = growth suppression of beta-catenin knockout HCT116, pilot screen, human colon tumor cells (AID 823;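 active = cell viability at or below a set limit in both duplicate runs, the limit being the all-compound median minus 4 SD, cut at about 23% in these data, passing the limit was not always enough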;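 also: 0% = wells killed by 20 µM Hyamine and 100% = untreated DMSO cell wells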); settings: CellTiter-Glo, 60 h, at 10 µM, stronger effect = lower value
[13] = growth suppression of PTEN-deleted HCT116, pilot screen, cell-based, HCT116 clonal line, CellTiter-Glo (AID 824;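 active = viability at or below 27.92% in each of two runs, the all-compound median minus 4 SD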;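 also: 0% = 20 µM Hyamine control and 100% = vehicle cell control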); settings: 60 h, at 10 µM, stronger effect = lower value
[14] = inhibitors of the yeast RAM network, pilot screen, dse1pr::URA3 reporter, 5-FOA selection (AID 869;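 active = inhibition over a set limit, the all-compound mean plus 3 SD, in both replicate runs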;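 also: 0% = DMSO wells with no growth and 100% = 10 µM 1-NA-PP1 with full growth; RAM network block rescues cells from 5-FOA so hits raise OD615 growth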); settings: S. cerevisiae dse1pr::URA3 5-FOA growth, OD615, 2 d; at 10 µM; stronger effect = higher value; strain carries analog-sensitive mutant Cbk1 kinase
[15] = RAM signaling pathway blockade in yeast – S. cerevisiae, Pdr1DBD-CYC8 efflux-inhibited sensitized strain, primary screen (AID 1298;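 active = RAM network inhibition above 8.4% in each of two replicates, 3 SD over the compound average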;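 also: 0% = DMSO untreated cells without growth and 100% = 10 µM 1-NA-PP1 full growth; higher means more yeast growth rescued from 5-FOA killing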); settings: S. cerevisiae cbk1-as DSE1-URA3 strain, 5-FOA growth OD615, 2 d; at 50 µM; stronger effect = higher value
[16] = H69AR cells + 2 uM doxorubicin, measured here: viability with 2 uM doxorubicin, stronger effect = lower value
[17] = H69AR cells, compound alone cytotoxicity

Chain of Receptor tyrosine-protein kinase erbB-2 (Homo sapiens) (P04626 whole entry, looked up): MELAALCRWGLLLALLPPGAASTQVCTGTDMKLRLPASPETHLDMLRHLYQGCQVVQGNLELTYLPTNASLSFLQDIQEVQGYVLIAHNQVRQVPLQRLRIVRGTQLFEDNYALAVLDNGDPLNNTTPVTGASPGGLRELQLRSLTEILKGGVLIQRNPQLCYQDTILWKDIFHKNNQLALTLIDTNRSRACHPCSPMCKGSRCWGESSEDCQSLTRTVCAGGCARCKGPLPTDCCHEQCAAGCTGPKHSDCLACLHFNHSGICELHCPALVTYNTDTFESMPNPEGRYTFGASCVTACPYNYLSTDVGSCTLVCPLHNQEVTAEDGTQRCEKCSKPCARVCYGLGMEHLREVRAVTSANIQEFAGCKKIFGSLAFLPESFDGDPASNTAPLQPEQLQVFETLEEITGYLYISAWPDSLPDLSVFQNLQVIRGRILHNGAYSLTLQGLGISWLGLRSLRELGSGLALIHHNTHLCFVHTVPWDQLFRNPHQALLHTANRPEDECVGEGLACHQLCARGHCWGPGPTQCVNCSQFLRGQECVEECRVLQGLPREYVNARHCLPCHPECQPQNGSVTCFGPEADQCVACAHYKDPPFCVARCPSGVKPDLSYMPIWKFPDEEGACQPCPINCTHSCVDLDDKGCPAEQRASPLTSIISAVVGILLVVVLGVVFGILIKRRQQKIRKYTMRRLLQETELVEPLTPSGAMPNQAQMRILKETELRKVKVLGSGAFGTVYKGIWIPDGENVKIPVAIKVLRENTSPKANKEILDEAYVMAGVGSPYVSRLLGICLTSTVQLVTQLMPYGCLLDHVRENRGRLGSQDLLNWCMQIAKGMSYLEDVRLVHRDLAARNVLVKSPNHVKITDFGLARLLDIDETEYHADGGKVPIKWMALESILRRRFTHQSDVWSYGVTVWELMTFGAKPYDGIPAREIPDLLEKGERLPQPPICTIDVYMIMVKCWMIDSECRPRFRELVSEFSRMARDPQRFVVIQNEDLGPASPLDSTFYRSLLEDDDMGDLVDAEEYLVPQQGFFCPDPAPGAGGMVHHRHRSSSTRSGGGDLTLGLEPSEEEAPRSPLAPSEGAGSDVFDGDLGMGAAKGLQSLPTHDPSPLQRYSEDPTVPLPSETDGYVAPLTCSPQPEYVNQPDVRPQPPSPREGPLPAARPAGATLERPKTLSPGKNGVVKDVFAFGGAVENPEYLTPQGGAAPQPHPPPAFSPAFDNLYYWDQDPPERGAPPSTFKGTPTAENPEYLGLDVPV

| Compound | viability [1] [%] | Her2 level [2] | viability [3] | viability [4] | viability [5] | differential viability (reversal) ([6]; H69AR cells + 2 uM doxorubicin) | viability [6, 16] [%] | viability [6, 17] [%] | inhibition [7] | inhibition [8] | growth inhibition [9] | growth inhibition [10] | viability increase [11] | viability [12] | viability [13] | inhibition [14] | RAM network inhibition [15] |
| --- | --- | --- | --- | --- | --- | --- | --- | --- | --- | --- | --- | --- | --- | --- | --- | --- | --- |
| CC1=C(C(=O)OCc2ccccc2)C(c2ccco2)n2ncnc2N1 (stereo not drawn) | 98.5 | 95% (inactive) | 98.5% (inactive) | 87.1% (inactive) | 112% (inactive) | 23% (inactive) | 88.7 | 112 | -2.95% (inactive) | 2.67% (inactive) | 3.25% (inactive) | -3.8% (inactive) | -2.11% (inactive) | 92.8% (inactive) | 89% (inactive) | 0.83% (inactive) | 1.02% (inactive) |
| O=C(Nc1ccc2c(c1)OCCO2)c1cnc2n(c1=O)CCS2 | 85.5 | 80.5% (inactive) | 85.5% (inactive) | 105% (inactive) | 79.4% (inactive) | 0.765% (inactive) | 78.7 | 79.4 | 0.93% (inactive) | -2.95% (inactive) | -17.9% (inactive) | 2.96% (inactive) | 3.01% (inactive) | 106% (inactive) | 104% (inactive) | 1.6% (inactive) | 4.19% (inactive) |
| Cc1ccc(-c2cc3nc4c(c(=O)n3[nH]2)CCCC4)cc1 | 105 | 119% (inactive) | 105% (inactive) | 88.7% (inactive) | 91.9% (inactive) | -1.42% (inactive) | 93.4 | 91.9 | -0.26% (inactive) | -10% (inactive) | -17% (inactive) | -22.5% (inactive) | -0.73% (inactive) | 95.2% (inactive) | 90.4% (inactive) | 2.7% (inactive) | 5.06% (inactive) |
| COc1ccc(CN2C(=O)CN=C2Nc2ccc(C)cc2C)cc1 | 85 | 91% (inactive) | 85% (inactive) | 103% (inactive) | 84.9% (inactive) | 7.04% (inactive) | 77.8 | 84.9 | -3.82% (inactive) | -0.73% (inactive) | -7.07% (inactive) | -12.2% (inactive) | -1.49% (inactive) | 101% (inactive) | 89.4% (inactive) | 3.82% (inactive) | 5.11% (inactive) |
| CCc1cccc(NC(=O)Cn2cc3c(n2)CCCC3)c1 | 105 | 95.5% (inactive) | 105% (inactive) | 89.8% (inactive) | 94.8% (inactive) | 4.52% (inactive) | 90.3 | 94.8 | -4.53% (inactive) | -3.11% (inactive) | -17.8% (inactive) | -2.27% (inactive) | -1.41% (inactive) | 96.6% (inactive) | 97.2% (inactive) | 1.69% (inactive) | 0.42% (inactive) |
| COc1ccccc1NC(=O)N1CCN(c2cccc(C(F)(F)F)c2)CC1 | 89 | 98.5% (inactive) | 89% (inactive) | 78.1% (inactive) | 95.2% (inactive) | 16.9% (inactive) | 78.2 | 95.2 | -3.11% (inactive) | -10.3% (inactive) | -10.8% (inactive) | 3.75% (inactive) | 2.13% (inactive) | 89.5% (inactive) | 84.7% (inactive) | 0.115% (inactive) | 2.91% (inactive) |
| CCOC(=O)N1CCC(NC(=O)C2CCN(S(=O)(=O)c3cccc4cccnc34)CC2)CC1 | 90.5 | 97.5% (inactive) | 90.5% (inactive) | 97.6% (inactive) | 94.8% (inactive) | -6.25% (inactive) | 101 | 94.8 | -3.07% (inactive) | -3.33% (inactive) | -5.04% (inactive) | 3.31% (inactive) | 0.29% (inactive) | 91.4% (inactive) | 92.9% (inactive) | 1.02% (inactive) | 1.81% (inactive) |
| O=C(NC1CCCC1)C1CCCN(S(=O)(=O)c2cccc3cccnc23)C1 (stereo not drawn) | 102 | 116% (inactive) | 102% (inactive) | 115% (inactive) | 98.8% (inactive) | 3.92% (inactive) | 94.8 | 98.8 | -5.07% (inactive) | 4.33% (inactive) | -9.46% (inactive) | 1.54% (inactive) | -1.04% (inactive) | 100% (inactive) | 99.3% (inactive) | 0.7% (inactive) | 5.53% (inactive) |
| CCc1ccc(N2CC34C=CC(O3)C(C(=O)OC)C4C2=O)cc1 (stereo not drawn) | 102 | 104% (inactive) | 102% (inactive) | 96.7% (inactive) | 94.2% (inactive) | 12% (inactive) | 82.2 | 94.2 | -2.8% (inactive) | -1.17% (inactive) | -6.25% (inactive) | 3.24% (inactive) | 0.55% (inactive) | 102% (inactive) | 99.7% (inactive) | 0.255% (inactive) | 0.11% (inactive) |
